# This is a sample that favours compounds with a hit; in the whole collection about 3.1% have one here.
# EBV LMP1 NFkB – EBV LMP1-driven NF-kappaB luciferase reporter inhibitors, primary screen, cell-based, luminescence, single point; LMP1-induced NF-kappaB luciferase reporter cells; hit rate 0.69% among 350,000; inhibition, % at 12.5 µM; in the data active = inhibition above about 41%;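 note: 0% = neutral control wells and 100% = reference inhibitor control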
# EWS-Fli block – EWS/Fli-driven NR0B1 reporter inhibitors, primary screen, A673 cells, NR0B1 luciferase, luminescence, MLPCN library | viability-normalised | inhibition, % at 12.6 µM | hit rate 0.67% among 350,000 | AID 651661, 2012;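 active = mean inhibition of at least 50% after viability correction, with every replicate also passing that limit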;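 note: firefly luciferase signal divided by Alamar Blue viability fluorescence both relative to DMSO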
# LGR2 antag – inhibitors of bursicon-induced LGR2 CRE-luciferase signal, primary screen, cell-based, HEK293, CRE-luciferase reporter, bursicon stimulation; bursicon-stimulated, 4 h; Drosophila bursicon receptor LGR2 (rickets); AID 720647, 2013; hit rate 0.35% among 380,000; inhibition, % at 9.99 µM;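 active = drop in luminescence signal, shown as inhibition above about 50% in the replicate tests, limit read from the data, passing the limit was not always enough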;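 note: agonist challenge used bursicon conditioned medium at about half maximal strength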
# PAX8 reporter – inhibitors of PAX8-driven TPO luciferase reporter, primary screen, RMG-I cells, single concentration. SteadyGlo, 24 h. inhibition, % at 12.6 µM. hit rate 1.2% among 360,000;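 active = mean replicate inhibition at least 60% with every replicate also reaching 60%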;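 note: luciferase light reporting Pax8 driven TPO promoter activity; plate controls were median of neutral control wells for no effect and mitoxantrone controls for full effect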
# TWEAK Fn14 block – inhibitors of TWEAK-Fn14 signaling, primary screen, luciferase reporter cells, uHTS; hit rate 2% among 360,000; TWEAK-stimulated Fn14 reporter cells, luciferase luminescence, 8 h; inhibition, % at 10 µM; in the data active = inhibition above about 50%
# TROY signal inh – inhibitors of TROY-driven NF-kB signaling, primary screen, Q293 LMP1-TROYcd cells, NF-kB luciferase, uHTS; Q293 LMP1-TROYcd NF-kB luciferase reporter, 4 h; inhibition, % at 10 µM; AID 1347056, 2019; hit rate 0.98% among 360,000;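 active = compounds whose plate-normalised and pattern-corrected inhibition of the luciferase reporter signal at the single screening dose is 50% or more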
# An asterisk follows results filed as active; ? = inconclusive; nt = no result given.
SMILES,EBV LMP1 NFkB,EWS-Fli block,LGR2 antag,PAX8 reporter,TWEAK Fn14 block,TROY signal inh
C[C@H](CO)N1C[C@H](C)[C@@H](CN(C)S(=O)(=O)c2ccc(Cl)cc2)Oc2ccc(NC(=O)CCC(F)(F)F)cc2C1=O,nt,-1,-7,-10,nt,nt
O=C(Nc1cc(Cl)ccc1F)c1ccc(-n2cncn2)c([N+](=O)[O-])c1,0,-7,-4,-8,-22,-21
Cc1ccccc1NC(=O)CCN1C(=O)CSC1=O,-3,nt,nt,-7,-6,-3
CC[n+]1ccc(/C=C/c2ccc(N(C)C)cc2)c2ccccc21,?,58*,16,95*,36,47
Cc1ccc2c(c1)sc1nc(=O)n(-c3ccc(Cl)c(Cl)c3)c(=O)n12,-19,nt,nt,28,55*,43
Cc1cccc2c(CC(=O)Nc3ccccc3)noc12,-1,-5,-5,64*,-32,-11
COCCN(Cc1nc(-c2ccc(-c3ccccc3)cc2)oc1C)C(C)C,-49,-70,-86,6,78*,-25
C[C@H]1CN([C@@H](C)CO)C(=O)Cc2cc(NC(=O)C3CC3)ccc2O[C@@H]1CN(C)Cc1ccncc1,nt,-2,18,-15,nt,nt
COc1ccc(/C=N/Nc2nc(C)c([N+](=O)[O-])c(N(C)c3ccccc3)n2)cc1OC,11,nt,nt,nt,82*,nt
COCC(=O)Nc1ccc2c(c1)C(=O)N(C)[C@@H]1CC[C@H](CC(=O)NC3CCCC3)O[C@@H]1CO2,nt,1,-3,-4,nt,nt
O=[N+]([O-])c1cccc(C=NNc2ccc3ccccc3n2)c1O,12,28,81*,-94,97*,75*
C[C@@H]1CCCCO[C@@H](CN(C)CC2CCCCC2)[C@H](C)CN([C@H](C)CO)C(=O)c2cc(NS(=O)(=O)c3cccs3)ccc2O1,nt,5,-6,11,nt,nt
CC(C)NC(=O)N(C)C[C@H]1Oc2ccc(NC(=O)Nc3ccc4c(c3)OCO4)cc2CC(=O)N([C@H](C)CO)C[C@@H]1C,nt,-2,-10,nt,nt,nt
C=CCSc1nc2ccccc2n1C(=O)/C=C/c1ccc(OC)c(OC)c1,-13,?,43,nt,98*,15
COC(=O)CN1C(=O)N(c2ccccc2)C(N(O)C(=O)Nc2ccccc2)C1(C)C (stereo unspecified),-4,nt,nt,-37,0,-27
CCn1c(SCC(=O)Nc2nc(-c3ccccc3)cs2)nnc1-c1ccccc1,9,nt,nt,nt,54*,43
COc1ccc(S(=O)(=O)Nc2ccc3c(c2)C(=O)N([C@H](C)CO)C[C@@H](C)[C@H](CN(C)Cc2ccncc2)O3)cc1,nt,6,3,-15,nt,nt
CCN(CC)C(=O)[C@H]1C[C@H](CC(=O)NCC23CC4CC(CC(C4)C2)C3)C(=O)N2CCc3c([nH]c4ccc(Cl)cc34)[C@]12C,-6,-1,14,41,54*,45
COCCNC(=O)c1cc2c(c(-c3cccc(-c4cccc(F)c4)c3)n1)[C@@H](CCO)N(S(=O)C(C)(C)C)C2 (stereo partly specified),nt,5,nt,11,nt,nt
COCC#Cc1ccc2c(c1)O[C@H](CN(C)S(=O)(=O)c1cccc(OC)c1)[C@@H](C)CN([C@H](C)CO)S2(=O)=O,nt,36,-1,5,nt,nt
COc1ccc(C2=Nn3c(nnc3-c3ccccc3Cl)SC2)cc1OC1CCOC1 (stereo unspecified),11,4,-17,-12,-44,-34
O=C(/C=C/c1cn(-c2ccccc2)nc1-c1cccnc1)c1ccco1,-43,37,48,37,80*,32
Cc1c(C)c2cc(Cl)c(OCC(=O)Nc3ccccn3)cc2oc1=O,-7,-13,-3,-23,-20,-6
CCC(C)Nc1nc(-c2ccccn2)nc2ccccc12 (stereo unspecified),48*,36,17,28,-6,-5
CN1C(=O)c2cc(NC(=O)c3cccc(Cl)c3)ccc2OC[C@@H]2O[C@H](CC(=O)NC3CCCCC3)CC[C@@H]21,nt,15,2,76*,nt,nt
CCN=c1scc(C)n1/N=C/c1cc(Br)c(O)c(OC)c1,0,-13,-33,-7,-26,58*
CC(C)N(C(=O)c1sc2cc([N+](=O)[O-])ccc2c1Cl)C(C)C,14,nt,nt,-6,-10,-18
C[C@H](CO)N1C[C@H](C)[C@@H](CN(C)C)Oc2ccc(NS(=O)(=O)c3ccccc3)cc2CC1=O,nt,-3,7,8,nt,nt

# Screening results from PubChem.
